PubChem BioAssay
Calls of active or inactive are those of the source.

Columns and labels:
[1] = optical density shifts of acrAB sulA E. coli – strain DRC41, OD650, 48 h, E. coli filamentation inducer project, primary screen (AID 1152); settings: higher = more signal, called active from +8 up or from −8 down;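 also: E. coli MC1000 strain DRC41 lacking acrAB efflux pump and sulA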
[2] = probe aLefty1 binding on compound microarray – biochemical, small-molecule microarray, 635/667 nm fluorescence, primary screen (AID 1153); settings: higher = more signal;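 also: score merges spot fluorescence with signal-to-noise ratio from the scanned slide images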
[3] = plasmodial surface anion channel blockers, osmotic lysis – cell-based, P. falciparum Indochina, OD700, 1 h, primary screen (AID 1154); settings: P. falciparum Indochina infected RBC osmotic lysis, higher = more signal, called active from +8 up or from −8 down
[4] = plasmodial surface anion channel blockers, osmotic lysis – cell-based, P. falciparum Indochina, OD700, 2 h, primary screen (AID 1155);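 also: lysis reports solute entry through the parasite surface anion channel PSAC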; settings: P. falciparum Indochina infected erythrocytes, higher = more signal, called active from +8 up or from −8 down
[5] = changes in parasitized red cell lysis, either direction – P. falciparum Indochina, OD700, 3 h, PSAC antagonist project, primary screen (AID 1156); settings: P. falciparum-infected erythrocytes, osmotic lysis, higher = more signal, called active from +8 up or from −8 down
[6] = plasmodial surface anion channel blockers, osmotic lysis – cell-based, P. falciparum Indochina, OD700, 18 h, primary screen (AID 1157); settings: P. falciparum Indochina infected erythrocytes, osmotic lysis OD700, 18 h; higher = more signal, called active from +8 up or from −8 down
[7] = S6 kinase pathway phospho-S6 level changes – cell-based, A549, cytoblot, luminescence, serum-stimulated, primary screen (AID 1158); settings: 5 h, higher = more signal;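 also: serum-stimulated A549 lung adenocarcinoma cells; signal is phosphorylated S6 detected by cytoblot immunostaining with HRP secondary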
[8] = biological target: NADPH oxidase 2 (Homo sapiens) (UniProt P04839); assay: compounds shifting NOX2 Amplex Red fluorescence – cell-based, HEK293-NOX2, PMA-stimulated, NOX inhibitor project, primary screen (AID 1159); settings: 45 min, higher = more signal, called active from +8 up or from −8 down; also: test concentration not given here
NADPH oxidase 2 (Homo sapiens), sequence (P04839 whole entry, looked up): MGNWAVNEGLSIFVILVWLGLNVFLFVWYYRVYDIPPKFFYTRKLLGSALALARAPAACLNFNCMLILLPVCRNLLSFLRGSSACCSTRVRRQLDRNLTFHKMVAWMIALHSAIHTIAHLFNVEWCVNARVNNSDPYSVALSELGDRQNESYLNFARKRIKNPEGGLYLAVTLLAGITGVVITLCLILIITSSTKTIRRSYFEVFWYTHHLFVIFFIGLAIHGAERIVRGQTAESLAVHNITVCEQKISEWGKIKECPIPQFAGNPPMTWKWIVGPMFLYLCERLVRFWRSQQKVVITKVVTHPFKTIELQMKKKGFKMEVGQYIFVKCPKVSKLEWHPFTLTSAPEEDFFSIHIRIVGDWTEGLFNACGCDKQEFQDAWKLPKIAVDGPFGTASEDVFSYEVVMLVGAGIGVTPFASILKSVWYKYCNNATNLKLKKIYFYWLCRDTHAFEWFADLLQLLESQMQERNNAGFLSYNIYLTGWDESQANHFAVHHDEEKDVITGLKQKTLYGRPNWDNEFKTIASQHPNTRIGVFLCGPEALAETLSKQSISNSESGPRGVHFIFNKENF

[9] = biological target: NADPH oxidase 4 (Homo sapiens) (UniProt Q9NPH5); assay: compounds shifting NOX4 Amplex Red fluorescence – cell-based, HEK293-NOX4, tetracycline-induced, NOX inhibitor project, primary screen (AID 1160); settings: HEK293-NOX4, Amplex Red H2O2 fluorescence, 45 min; higher = more signal, called active from +8 up or from −8 down
NADPH oxidase 4 (Homo sapiens), sequence (Q9NPH5 whole entry, looked up): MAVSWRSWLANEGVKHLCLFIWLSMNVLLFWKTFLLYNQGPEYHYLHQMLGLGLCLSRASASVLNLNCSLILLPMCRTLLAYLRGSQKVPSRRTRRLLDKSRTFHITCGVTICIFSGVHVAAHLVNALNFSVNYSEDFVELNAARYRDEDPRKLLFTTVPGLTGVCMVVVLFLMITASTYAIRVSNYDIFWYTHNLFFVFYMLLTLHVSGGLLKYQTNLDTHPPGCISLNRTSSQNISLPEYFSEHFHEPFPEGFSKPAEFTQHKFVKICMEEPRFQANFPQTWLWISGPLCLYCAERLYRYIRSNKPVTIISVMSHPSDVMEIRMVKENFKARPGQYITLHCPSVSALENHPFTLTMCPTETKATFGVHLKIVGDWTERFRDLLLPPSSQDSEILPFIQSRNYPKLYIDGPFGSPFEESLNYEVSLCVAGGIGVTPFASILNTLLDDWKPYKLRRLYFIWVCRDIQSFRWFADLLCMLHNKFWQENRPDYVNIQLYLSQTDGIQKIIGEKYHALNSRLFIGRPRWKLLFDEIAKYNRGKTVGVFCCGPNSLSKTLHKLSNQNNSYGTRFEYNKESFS

[10] = biological target: NADPH oxidase 5 (Homo sapiens) (UniProt Q96PH1); assay: compounds shifting NOX5 Amplex Red fluorescence – cell-based, HEK293-NOX5, NOX inhibitor project, primary screen (AID 1161); settings: HEK293-NOX5, ionomycin, 45 min, higher = more signal
NADPH oxidase 5 (Homo sapiens), sequence (Q96PH1 whole entry, looked up): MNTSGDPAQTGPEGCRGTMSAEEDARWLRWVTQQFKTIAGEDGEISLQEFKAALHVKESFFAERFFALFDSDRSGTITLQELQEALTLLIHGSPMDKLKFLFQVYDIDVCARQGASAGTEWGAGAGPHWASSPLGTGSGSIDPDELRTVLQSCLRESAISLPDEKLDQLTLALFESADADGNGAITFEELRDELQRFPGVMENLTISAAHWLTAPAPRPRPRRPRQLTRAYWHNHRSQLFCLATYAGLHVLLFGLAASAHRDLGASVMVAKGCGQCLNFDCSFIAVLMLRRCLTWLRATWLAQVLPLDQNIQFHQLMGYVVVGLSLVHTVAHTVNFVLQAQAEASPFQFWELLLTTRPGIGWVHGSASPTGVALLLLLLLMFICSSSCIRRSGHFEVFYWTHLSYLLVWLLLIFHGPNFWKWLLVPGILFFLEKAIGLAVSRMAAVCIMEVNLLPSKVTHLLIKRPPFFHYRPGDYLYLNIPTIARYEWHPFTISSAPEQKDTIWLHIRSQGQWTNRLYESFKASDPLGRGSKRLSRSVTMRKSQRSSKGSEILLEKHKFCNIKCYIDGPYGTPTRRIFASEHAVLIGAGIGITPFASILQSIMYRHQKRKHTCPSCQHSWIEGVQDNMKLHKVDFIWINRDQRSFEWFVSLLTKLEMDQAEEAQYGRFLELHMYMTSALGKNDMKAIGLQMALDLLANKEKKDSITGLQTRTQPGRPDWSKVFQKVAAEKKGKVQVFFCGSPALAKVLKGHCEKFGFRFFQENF

[11] = compound effects on lung adenocarcinoma cell viability – A549, calcein-AM fluorescence, 48 h, basal, profiling panel (AID 1162); settings: higher = more signal; also: test concentration not given here
[12] = compound effects on differentiated 3T3-L1 adipocyte viability – cell-based, 3T3-L1 adipocytes, calcein-AM fluorescence, 48 h, basal, profiling panel (AID 1163); settings: 3T3-L1 adipocytes viability, higher = more signal; also: test concentration not given here
[13] = compound effects on hepatocellular carcinoma cell viability – HepG2, calcein-AM fluorescence, 48 h, basal, profiling panel (AID 1164); settings: higher = more signal; also: test concentration not given here
[14] = compound effects on multiple myeloma cell viability – MM1S, calcein-AM fluorescence, 48 h, basal, profiling panel (AID 1165); settings: higher = more signal;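 also: viability of MM1S multiple myeloma cells under basal unstimulated conditions; test concentration not given here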
[15] = calcein-AM signal in unstimulated myeloma cells – cell-based, calcein-AM fluorescence, 48 h, PK04 Diversity Set, profiling panel (AID 1166); settings: RPMI8226 myeloma viability, higher = more signal;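 also: cells grown under basal conditions without added stimulus; test concentration not given here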
[16] = JC-1 mitochondrial signal, unstimulated HepG2 cells – cell-based, JC-1 fluorescence, 24 h, 100 nL compound, profiling panel (AID 1167); settings: HepG2 mitochondrial potential, higher = more signal; also: test concentration not given here
[17] = JC-1 mitochondrial signal, unstimulated adipocytes – cell-based, JC-1 fluorescence, 3T3-L1 adipocytes, 24 h, 100 nL compound, profiling panel (AID 1168); settings: JC-1 mitochondrial fluorescence, higher = more signal, called active from +8 up or from −8 down; also: test concentration not given here
[18] = JC-1 mitochondrial signal, unstimulated myeloma cells – cell-based, JC-1 fluorescence, RPMI8226, 24 h, 100 nL compound, profiling panel (AID 1169); settings: JC-1 mitochondrial potential fluorescence, higher = more signal; also: test concentration not given here
[19] = JC-1 mitochondrial signal, unstimulated MM1S myeloma – cell-based, JC-1 fluorescence, 24 h, 100 nL compound, profiling panel (AID 1170); settings: MM1S mitochondrial potential, higher = more signal; also: test concentration not given here
[20] = resazurin metabolic signal in A549 cells – cell-based, resazurin fluorescence, 24 h, PK04 Diversity Set, profiling panel (AID 1171); settings: A549 viability, higher = more signal, called active from +8 up or from −8 down; also: test concentration not given here

Compound	z-score [1]	composite z-score [2]	z-score [3]	z-score [4]	z-score [5]	z-score [6]	z-score [7]	z-score [8]	z-score [9]	z-score [10]	z-score [11]	z-score [12]	z-score [13]	z-score [14]	z-score [15]	z-score [16]	z-score [17]	z-score [18]	z-score [19]	z-score [20]
COC(=O)CC=C[C@H](C)[C@@H](OCc1cccc(Br)c1)[C@@H](C)[C@H](OC)C1CCCCC1	-0.533 (inactive)	-0.333	1.82 (inactive)	0.675 (inactive)	-0.0293 (inactive)	0.686 (inactive)	0.433	-0.453 (inactive)	0.286 (inactive)	0.664	0.836	0.128	1.21	-2.16	-0.474	0.918	0.831 (inactive)	0.00209	-0.324	0.0303 (inactive)
C#CCCCON=C1[C@H]2CCn3c(=O)n(-c4ccccc4)c(=O)n3[C@H]2[C@H](O)[C@@H]2O[C@H]12	0.555 (inactive)	-0.19	0.116 (inactive)	-1.22 (inactive)	0.43 (inactive)	-2.27 (inactive)	3.11	-0.858 (inactive)	0.137 (inactive)	0.607	-0.212	0.356	1.09	0.0128	-0.352	0.85	0.182 (inactive)	1.03	-0.61	-1.39 (inactive)
COC(=O)[C@@H]1CC[C@@H](C)[C@H](c2ccc(Br)cc2)N1	-0.394 (inactive)	0.0962	0.121 (inactive)	-0.0391 (inactive)	-0.242 (inactive)	-0.191 (inactive)	0.333	-3.29 (inactive)	-0.185 (inactive)	-0.781	0.376	0.931	0.232	-0.749	0.628	0.307	-0.00943 (inactive)	0.273	1.23	0.316 (inactive)
COc1ccc(COC(=O)NN=C2C[C@@H](O)[C@@H](O)[C@@H]3[C@@H]4C(=O)N(C5CCCCC5)C(=O)[C@@H]4CC[C@H]23)cc1	-1.01 (inactive)	-0.0611	9.99 (active)	1.51 (inactive)	0.103 (inactive)	0.549 (inactive)	0.173	-0.248 (inactive)	0.507 (inactive)	-0.712	-0.574	-1.09	-0.543	-1.15	-0.733	-0.895	-1.69 (inactive)	0.249	-0.244	0.0299 (inactive)
CC(C)CON=C1C[C@@H](O)[C@@H](O)[C@@H]2[C@@H]3C(=O)N(C[C@@H]4CCCO4)C(=O)[C@@H]3CC[C@@H]12	0.93 (inactive)	-0.0501	-0.441 (inactive)	-0.379 (inactive)	-0.611 (inactive)	-0.21 (inactive)	0.324	0.957 (inactive)	0.816 (inactive)	-0.0365	0.18	-0.149	-0.622	-0.61	-0.923	-0.49	0.977 (inactive)	-0.258	-0.0595	0.266 (inactive)
CC(CCC(=O)OC[C@H]1O[C@H](C#Cc2ccccc2)C=C[C@@H]1Oc1ccc(C)cc1)=NO[C@H](C)c1cn([C@H](CO)Cc2ccccc2)nn1	-0.757 (inactive)	-0.243	14.6 (active)	2.79 (inactive)	1.47 (inactive)	1 (inactive)	-1.01	-1.26 (inactive)	0.432 (inactive)	0.32	0.122	-0.643	-0.34	-3.06	-3.97	0.0151	-1.08 (inactive)	-0.712	-0.547	0.804 (inactive)
CC(C)CON=C1C[C@@H](O)[C@@H](O)[C@@H]2[C@@H]3C(=O)N(Cc4ccc5c(c4)OCO5)C(=O)[C@@H]3CC[C@H]12	-0.135 (inactive)	-0.198	1.22 (inactive)	0.32 (inactive)	0.337 (inactive)	0.108 (inactive)	-0.27	-0.378 (inactive)	1.02 (inactive)	-0.146	-0.223	-0.503	-0.479	0.119	-1.15	0.174	-0.589 (inactive)	0.704	-0.146	0.56 (inactive)
CCOC(=O)NN=C1C[C@@H](O)[C@@H](O)[C@@H]2[C@@H]3C(=O)N([C@@H](C)c4ccccc4)C(=O)[C@@H]3CC[C@@H]12	-0.0718 (inactive)	-0.0523	-0.308 (inactive)	0.0095 (inactive)	-0.611 (inactive)	-0.0871 (inactive)	-0.25	-0.819 (inactive)	0.589 (inactive)	-0.143	0.0669	-1.33	-0.624	0.372	-0.112	-0.369	-0.878 (inactive)	-0.92	-0.834	0.4 (inactive)
CCOC(=O)[C@H](Cc1ccccc1)NC(=O)CCC1CC(OC(=O)NCc2cccc3ccccc23)CC2(CCCC(COC(=O)NCc3ccccc3)O2)O1 (stereo not given in full)	-1.32 (inactive)	0.0935	4.71 (inactive)	0.55 (inactive)	-0.562 (inactive)	-0.2 (inactive)	3.91	-1.59 (inactive)	-1.2 (inactive)	-1.7	0.143	0.919	-1.03	0.418	-0.653	1.12	-0.39 (inactive)	-0.839	-1.18	0.682 (inactive)
